# Experimental data as given in ChEMBL document CHEMBL3988442, “University of Dundee, Small-Polar-MMV Screening Library” (2021).
# Experiments:
# [1] = target: T1, Aspartate--tRNA(Asp/Asn) ligase (Mycobacterium tuberculosis (strain ATCC 25618 / H37Rv)) (UniProt P9WFW3); assay: Assay for Asp RNA synthetase-1 from Mycobacterium tuberculosis; format: functional; set-up: scale not given: direction of the effect not stated beside the values; conditions: 30 µM; note: in the data most compounds retested in dose-response had high values
# T1 sequence (whole entry): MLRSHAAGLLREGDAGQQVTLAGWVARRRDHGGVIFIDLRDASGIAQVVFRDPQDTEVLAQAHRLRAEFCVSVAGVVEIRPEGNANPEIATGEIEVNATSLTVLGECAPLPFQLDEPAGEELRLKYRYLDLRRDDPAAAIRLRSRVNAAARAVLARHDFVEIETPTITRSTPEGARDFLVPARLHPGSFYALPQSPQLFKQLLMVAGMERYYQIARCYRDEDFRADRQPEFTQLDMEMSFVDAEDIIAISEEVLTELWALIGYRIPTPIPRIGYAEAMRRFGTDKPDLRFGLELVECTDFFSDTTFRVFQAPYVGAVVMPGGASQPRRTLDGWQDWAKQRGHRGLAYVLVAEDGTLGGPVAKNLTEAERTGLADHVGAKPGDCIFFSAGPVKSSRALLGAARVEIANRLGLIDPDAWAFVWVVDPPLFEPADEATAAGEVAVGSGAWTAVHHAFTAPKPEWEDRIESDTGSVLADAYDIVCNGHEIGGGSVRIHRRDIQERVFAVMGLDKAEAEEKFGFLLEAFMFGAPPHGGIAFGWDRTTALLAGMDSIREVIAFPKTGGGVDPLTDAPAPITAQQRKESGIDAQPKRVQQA
# [2] = target: Shiga toxin 2 (Escherichia coli O157:H7) (UniProt P09385+P09386); assay: E. coli 0.157:H7 Shiga Toxin SOP - stx2 screening assay; format: functional; set-up: scale not given: direction of the effect not stated beside the values; conditions: 30 µM
Structure (SMILES),Percent Effect [1] [%],Percent Effect [2] [%]
CCOCCn1c(=O)[nH]c2cc(C(=O)N(C)CCc3cn[nH]c3)ccc21,0.279,-26.7
O=C(NCC1CC1)Nc1cccc(N2CCN(CC3CC3)CC2)c1,-1.59,-38.1
N#CCCN(C(=O)CN1CCCC1c1ccsc1)c1ccccc1F (stereo unspecified),-3.67,4.76
Cc1cccc(CN2C(=O)CC[C@@H]3[C@H]2CCN3CC2CCOCC2)n1,-1.51,-5.24
CC(=O)Nc1ncc(S(=O)(=O)Nc2ccc(F)cc2F)s1,2.53,-38.5
COc1c(CNCc2cccc(CS(C)(=O)=O)c2)c(C)nn1C,1.7,20.4
CCCS(=O)(=O)N1CCC2(CC1)CN(c1ccccn1)CCO2,2.47,-46.8
CCCC(C)CN1CCC(n2cc(CCCO)nn2)CC1 (stereo unspecified),1.56,-23.7
CN(Cc1ccco1)C(=O)[C@H]1CSCN1C(=O)OC(C)(C)C,-1.74,10.2
CC(=O)Nc1nc(C(=O)NC(C)c2ccc3c(c2)OCCO3)cs1 (stereo unspecified),-1.73,7.36
O=C(NCCC(=O)N1CCCC1)c1nn(-c2ccccc2F)cc1O,-3.29,-59.6
Cc1ccc(O)c(CNC2CCc3nc(C(C)C)nn3C2)n1 (stereo unspecified),2.88,1.45
c1ccc(CCNC2CCc3ncnn3C2)nc1 (stereo unspecified),5.83,-16.7
Cc1nc(CN2CCCC2c2ccsc2)nc2ccccc12 (stereo unspecified),-2.75,-26.3
CN(C(=O)Cc1ccc2c(c1)OCCO2)C1CCCC1,-2.52,0.101
O=C(NCC1CCOCC1)[C@@H]1C[C@@H]2CCN(Cc3ccco3)C[C@H]2O1,0.32,4.1
Cc1cc(C)n(CC2CCCCN2Cc2cscn2)n1 (stereo unspecified),-3.34,25.2
CC(=O)N1CCCN(C(=O)c2oc(Br)cc2C)CC1,-0.167,-13.6
Cc1cccc(C(=O)N2CCC(Cc3cnc4[nH]ccc4c3)CC2)n1,4.87,5.08
Cc1ccsc1CN(C)Cc1nc2c(cnn2C)c(=O)[nH]1,-2.46,-6.66
Cc1cnn(CCC(=O)N2CCN(c3ncccc3Cl)CC2)c1,-7,13.3
Cc1cc(CN2CCN(C(=O)C(C)C)[C@@H]3CS(=O)(=O)C[C@@H]32)ccc1F,2.51,-10.2
O=C(NCCc1ccccc1)C1CCCN(c2ccc3nncn3n2)C1 (stereo unspecified),-2.08,-7.24
